Measurements from PubChem BioAssay (NCI).
About 83,000 compounds went through this panel and 20% of them were active in at least one assay; those are over-represented in the sample as a whole.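 48-hour exposure, single concentration, 96-well plates; percent growth endpoint where 0 means no net growth. Active: below 10.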 A number with no mark means an inactive call. The source made the active and inactive calls.

tested on: HCT-15 colon; test: NCI-60 one-dose screen, 48 h (100 = growth as untreated, 0 = no growth, -100 = all killed); details: 10 µM unless noted

Compound	growth
OCCCCc1nccc2c1[nH]c1ccccc12	104%
CCCn1nc(-c2ccccc2)c2c(-c3ccccc3)onc2c1=O	61.8%
Cc1cc(N(CCCNc2ccnc3cc(Cl)ccc23)Cc2ccccn2)nc(N2CCCC2)n1	48.3%
C=C(C)[C@@H]1CC[C@]2(CN)CC[C@]3(C)[C@H](CC[C@@H]4[C@@]5(C)CCC(N)[C@@](C)(CO)[C@@H]5CC[C@]43C)[C@@H]12 (some centres undefined)	-47.6% (active)
COc1ccc(-n2ncn(CCCCCCn3cnn(-c4ccc(OC)cc4)c3=O)c2=O)cc1	95.3%
O=C(NC1CCOCC1)c1ccc2c(c1)CN(c1ncc(Cc3cccc(-n4cccn4)c3)s1)CC2	79.3%
C=C(CNCCc1ccc(O)cc1)[C@@H]1CC[C@]2(COC3CCCCO3)CC[C@]3(C)[C@H](CC[C@@H]4[C@@]5(C)CCC(NCCO)C(C)(C)[C@@H]5CC[C@]43C)[C@@H]12 (some centres undefined)	-93.5% (active)
Cc1c(C(=O)O[C@H]2[C@@H]3[C@H](C)CC[C@H]3[C@]3(C)O[C@@]2(C2CCCCC2)C[C@H]3OC(=O)CO)ccc2ccccc12	14.2%
COc1ccc(Oc2nc(Nc3ccc(N4CCCCC4)nc3)ncc2NC(=O)c2cc(OC)cc(OC)c2)cc1	17.8%
O=C(Oc1ccc[nH]c1=O)c1cc([N+](=O)[O-])cc([N+](=O)[O-])c1	103%
Cc1cc(N2CCCCC2)nc(N(CCNc2ccnc3cc(Cl)ccc23)Cc2ccccn2)n1	17.6%
CCCCOc1ccc(NC(=O)n2nc(N=NN(C)C)c3ccc(Cl)cc32)cc1	105%
O=C1NN(C(=O)c2ccc(O)cc2)C(c2ccccc2)=N/C1=C\c1cn(-c2ccccc2)nc1-c1ccccc1	103%
COC(=O)/C(=C\c1ccc(OC)cc1)C(=O)N1c2ccccc2Sc2ccccc21	24%
COc1ccc(Oc2nc(Nc3ccc(N4CCOCC4)nc3)ncc2NC(=O)c2cc(OC)cc(OC)c2)cc1	52.9%
NC(=O)c1c(NC(=O)c2ccc(C(F)(F)F)cc2Cl)sc2c1CCC(=O)C2	-35% (active)
O=C(NCCOCCOCCOCCNC(=O)c1cc2c(o1)C(=O)c1ccccc1C2=O)NC12CC3CC(CC(C3)C1)C2	-74.7% (active)
COC(=O)c1ccc(CSc2nnc(-c3ccncc3)o2)cc1	108%
CCCc1nc2ccccn2c1Nc1ccc(C(=O)NO)cc1	89.8%
Fc1ccc(Nc2ccc3cc(OCCCN4CCOCC4)ccc3n2)cc1F	28.7%

Compound	growth
C=C1c2c(C)nn(-c3ccc(S(N)(=O)=O)cc3)c2N(C)C23CC1C1(C)c4c(C)nn(-c5ccc(S(N)(=O)=O)cc5)c4N(C)C(C)(CC12)C3 (centres undefined)	14.6%
C=C1c2c(C)nn(-c3ccc(NC(C)=O)cc3)c2N(C)C23CC1C1(C)c4c(C)nn(-c5ccc(NC(C)=O)cc5)c4N(C)C(C)(CC12)C3 (centres undefined)	11%
C[C@@H]1CC[C@@H]2[C@@H]1[C@H](OC(=O)c1ccc3ccccc3c1)[C@]1(C3CCCCC3)C[C@@H](OC(=O)CO)[C@@]2(C)O1	40.9%
CC(C)(C)c1ccc(C(=O)Nc2sc3c(c2C(N)=O)CCC(=O)C3)cc1	-29.3% (active)
N=c1ccn2c(n1)OC1C(O)C(CO)OC12 (centres undefined)	49.9%
NC(=Nc1ccc(N)cc1)C(N)=Nc1ccc(N)cc1	98.5%
COc1ccc(/C=C(\C#N)n2nnc3cc(F)c(F)cc32)c(OC)c1OC	43.7%
C=C1c2c(C)nn(-c3ccc(O)cc3)c2N(C)C23C[C@@H]1C1(C)c4c(C)nn(-c5ccc(O)cc5)c4N(C)C(C)(C[C@H]12)C3 (some centres undefined)	11.1%
CSc1ccc(Cl)c(C(=O)Nc2sccc2C(N)=O)c1	98.8%
C=C1c2c(C)nn(-c3ccc(N)cc3)c2N(C)C23CC1C1(C)c4c(C)nn(-c5ccc(N)cc5)c4N(C)C(C)(CC12)C3 (centres undefined)	38.5%
CC(=O)Nc1ccc2c(c1)Cc1c(F)cccc1-2	108%
C=C(C)[C@@H]1CC[C@]2(CNCCO)CC[C@]3(C)[C@H](CC[C@@H]4[C@@]5(C)CCC(N)[C@@](C)(CO)[C@@H]5CC[C@]43C)[C@@H]12 (some centres undefined)	32.4%
Cc1cnc(Nc2ccc(OCCN3CCCC3)cc2)nc1NCc1ccco1	74.6%
Cc1cc(N(CCCNc2ccnc3cc(Cl)ccc23)Cc2ccccn2)nc(N2CCOCC2)n1	87.3%
C=C(CNCCc1ccc(O)cc1)[C@@H]1CC[C@]2(COC3CCCCO3)CC[C@]3(C)[C@H](CC[C@@H]4[C@@]5(C)CCC(N)C(C)(C)[C@@H]5CC[C@]43C)[C@@H]12 (some centres undefined)	-93% (active)
Clc1ccc2c(NCCCN3CCN(c4nc(-n5ccnc5)nc5ccccc45)CC3)ccnc2c1	-64.6% (active)
Cn1c(NCCc2ccc(O)c(O)c2)nc2c1c(=O)n(Cc1ccc(Cl)cc1)c(=O)n2C	40.7%
CCN(CC)N=Nc1nn(C(=O)Nc2ccc(Cc3ccccc3)cc2)c2ccc(Cl)cc12	43.6%
COC(=O)c1ccc2oc(NC(=O)c3ccc(N4CCOCC4)c([N+](=O)[O-])c3)nc2c1	107%
